Screening results as filed in PubChem BioAssay.
Hits are enriched below; roughly 3.5% of the tested compounds scored in any of these assays.
TEAD-YAP block: TEAD-YAP interaction inhibition | HEK-TIYL cells, TEAD-Gal4/YAP UAS-luciferase luminescence | inhibition, % at 9.12 µM | 1.4% of 640,000 active; in the data active = inhibition above about 32%;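 also: 0% = median of test compound wells and 100% = reference inhibitor wells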
MITF inh: inhibitors of human MITF | O75030 | AlphaScreen MITF homodimerization, bead proximity signal | inhibition, % at 2.6 µM | 0.91% of 650,000 active | AID 1259374; in the data active = inhibition above about 50%;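 also: 0% = vehicle wells with protein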
GPR151 ag: activators of human GPR151; Q8TDV0; 1% of 650,000 active; PathHunter beta-arrestin GPR151 cells, luminescence; activation, % at 11.2 µM; in the data active = activation above about 4.9%;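 also: 0% = median of compound wells and 100% = cells with positive control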
FBW7 act: activators of human E3 ligase FBW7. AlphaScreen FBW7–phospho-cyclin E peptide binding, activator screen. normalized activity (activation), % at 26.1 µM. Q969H0. AID 1259310. 0.13% of 650,000 active; in the data active = normalized activity above about 1.9%;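 also: purified mutant Fbw7 with reduced substrate affinity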
GPR151 confirm: confirmation of human GPR151 activators; shares compounds with GPR151 ag; GPR151 PathHunter beta-arrestin cells, luminescence, 90 min; % of EA-reagent control over plate median; activation, % at 11.2 µM; 6,700 tested, under 10 active; AID 1508609;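 active = mean percent activation across replicates above the confirmation screen cutoff of 4.91%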
GPR119 ag: activates human GPR119 in a GPR151 counter-screen. shares compounds with GPR151 ag. GPR119 PathHunter beta-arrestin cells, luminescence, 90 min; 0 = compound-well median, 100 = enzyme-acceptor control. activation, % at 11.2 µM. 0.3% of 6,700 active. AID 1508611;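 active = mean percent activation in the counterscreen above 29.09%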;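 also: counterscreen on off-target GPR119 to flag nonselective hits from the GPR151 activator screen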
The depositor's hits bear a star; x = no result shown; ! = not confirmed by another sample.

SMILES	TEAD-YAP block	MITF inh	GPR151 ag	FBW7 act	GPR151 confirm	GPR119 ag
CCCCCCc1cc2c(-c3ccccc3)cc(=O)oc2cc1OCc1cc(C(=O)O)oc1C	0	8	0	0	x	x
COc1ccc(-c2nc3ncnc(NCCN(C(C)C)C(C)C)c3[nH]2)cn1	9	13	0	0	x	x
CC(C)[C@@H]1NC(=O)[C@H]2CN(Cc3nc(-c4ccccc4)cs3)CCN2C1=O	-10	1	-1	0	x	x
CCN1CCN(C(=O)c2nc(-c3cccc(F)c3)n3c2CCCCC3)CC1	9	2	5.5*	0	1	3
O=C(CCS(=O)(=O)c1ccc2c(c1)OCC(=O)N2)Nc1ccc(OC(F)(F)F)cc1	0	10	7.1*	0	-1	-10
COc1ccc(Cl)c2sc(N3CCN(C(=O)C4COc5ccccc5O4)CC3)nc12 (stereo unspecified)	4	8	0	0	x	x
C[C@@H](c1ccccc1)n1c(=O)[nH]c2nc(-c3cccnc3)cnc21	-1	16	0	0	x	x
O=C(/C=C/c1ccc([N+](=O)[O-])cc1)Nc1ccccc1C(=O)Nc1cccc(C(=O)O)c1	-6	1	4.9*	0	1	18
Cc1cccc(CN2C(=O)CCC2CCNCc2ccccc2F)c1 (stereo unspecified)	6	13	7.1*	0	1	8
CCOC(=O)N1CCN(c2c(NCc3ccc(Cl)cc3)c(=O)c2=O)CC1	53*	2	4.9*	0	0	-8
COC(=O)c1ccc(NC(=O)CSc2nnc(NC(C)=O)s2)cc1	5	-14	6.4*	0	0	0
CCOc1ccc2ccccc2c1C(=O)NCc1ccccn1	-8	15	21*	0	0	2
CO[C@H]1C[C@H](O[C@H]2[C@H](C)[C@@H](OC3O[C@H](C)C[C@H](N(C)C)[C@H]3OC(C)=O)[C@@H](C)C[C@]3(CO3)C(=O)[C@H](C)[C@@H](OC(C)=O)[C@@H](C)[C@@H](C)OC(=O)[C@@H]2C)O[C@@H](C)[C@@H]1OC(C)=O (stereo partly specified)	-3	11	6.3*!	0	1	-8
CCCNc1ncnc2c1cnn2-c1ccccc1	8	13	-3	0	x	x
CC(=O)Nc1ccc(OCC(O)CNC2CCCC2)cc1 (stereo unspecified)	-1	24	5.5*	0	1	12
O=C(NC1CC1)c1ccc(-c2nc3ncnc(NCc4nc5ccccc5[nH]4)c3[nH]2)cc1	-19	1	6.3*	0	0	-2
CCOC(=O)C1CCN(C(=O)c2cc(S(=O)(=O)N3CCCC3)cn2C)CC1	8	8	0	0	x	x
COc1cccc(C(=O)COC(=O)c2ccc3c(c2)OCO3)c1	-3	-10	5.3*	0	0	2
COc1ccc(O)c(/C=N/NC(=O)CCC(=O)Nc2cccc(C)c2)c1	23	30	8.7*	0	0	6
Cc1ccccc1C(=O)OCCN(C)C	-3	-1	-1	0	x	x
O=C(COc1ccc(F)cc1)Nc1ccc(Cl)cn1	-33	0	18*	0	0	-8
CC(=O)C(Sc1nc(NC(C)C)nc(N(C)C)n1)C(C)=O	-12	16	5.3*	1	0	5
CCOc1ccccc1CN1CCN(Cc2cccc(F)c2)CC1CCO (stereo unspecified)	-9	-11	5.4*	0	-1	-13
CC(=O)C1=C(C)NC(SCC(N)=O)=C(C#N)C1c1cccc([N+](=O)[O-])c1 (stereo unspecified)	0	13	9.3*	0	2	8
CCc1nnc(-c2cc3ccccc3n2CC(=O)Nc2cccc(Cl)c2)o1	9	-9	5.3*	0	0	-9
SMILES	TEAD-YAP block	MITF inh	GPR151 ag	FBW7 act	GPR151 confirm	GPR119 ag
C=CCn1c(=O)c2c3c(sc2n2c(Nc4ccc(C(=O)OCC)cc4)nnc12)CCC3	11	9	-2	1	x	x
COc1ccc(N2C(=O)CN(C(=O)c3ccc(C)c(N4CCNC4=O)c3)CC2(C)C)cc1	-7	-12	1	0	x	x
CCOc1ccc(-c2nc(-c3ccncc3)no2)cc1OCC	-3	9	4.9*	0	0	0
c1ccc2c(OCCCCN3CCOCC3)cccc2c1	-19	27	-1	0	x	x
Cc1oc(-c2ccccc2Cl)nc1CS(=O)CC(=O)NCc1ccccn1 (stereo unspecified)	2	-4	0	1	x	x
Oc1cccc(Nc2nc(-c3ccncc3)cs2)c1	3	6	-1	0	x	x
